Measured values as given in PubChem BioAssay.
Activity calls are given as the source filed them. Unless noted, no stated cut-off is given here; in the data, active means inhibition above about 80%; inactive means the rest.

Assays:
[1] = drug combination growth inhibition, ovarian cancer – cell-based, oncology-focused library, rucaparib conditional, profiling panel (AID 1508598;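 active means normalized viability below 100% at a tested concentration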); settings: patient-derived ovarian cancer cells, CellTiter-Glo viability, 144 h, stronger effect = lower value
[2] = growth inhibition, single agent or in combination, cell-based, chromothripsis tumors, cisplatin or BGB combos (AID 1671449); settings: LFS_MB_P medulloblastoma cells;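 further: cells exposed for 96 hours; 0% = vehicle DMSO and 100% = killing by high DMSO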
[3] = growth inhibition, single agent and combos, cell-based, chromothripsis tumors, cisplatin or BGB combos (AID 1671450); settings: HDN33 neuroblastoma cells, stronger effect = higher value;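 further: cells exposed to compound for four days; 0% = vehicle DMSO and 100% = cell killing by high DMSO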
[4] = growth inhibition, single agents and combos, ICB984, cell-based, cisplatin or BGB combos, synergistic combos for chromothripsis tumors (AID 1671451; call rule not given here;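 further: cells exposed for 96 hours before readout; 0% = vehicle DMSO and 100% = killing by high DMSO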); settings: ICB984 medulloblastoma cells, drug combinations, stronger effect = higher value
[5] = growth inhibition, single agents and combos, HTB85, cell-based, BGB or cisplatin IC20 combos, synergistic combos for chromothripsis tumors (AID 1671453); settings: HTB85 osteosarcoma cells, drug combinations, stronger effect = higher value;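 further: cells exposed for 96 hours before readout; 0% = vehicle DMSO and 100% = high DMSO killing control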
[6] = growth inhibition, MDA-MB-436, cell-based, BGB or cisplatin combos, synergistic combos for chromothripsis tumors (AID 1671458; call rule not given here;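 further: cells exposed for 96 hours; 0% = vehicle DMSO and 100% = killing by high DMSO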); settings: MDA-MB-436 breast carcinoma growth inhibition, drug combinations, stronger effect = higher value
[7] = BT084 cell growth, single and combined drugs, ICGC_MB145, cisplatin and BGB IC40 combos (AID 1671461); settings: BT084 medulloblastoma cells, drug combinations, stronger effect = higher value;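 further: cells exposed to drugs for 96 hours; 0% = vehicle DMSO and 100% = high DMSO full killing control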
[8] = RCMB18 cell growth, single agent and combined, cisplatin and BGB IC40 combos (AID 1671462); settings: RCMB18 medulloblastoma cells, stronger effect = higher value;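 further: cells exposed to compound for four days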

For O=c1cc(N2CCOCC2)oc2c(-c3cccc4c3sc3ccccc34)cccc12, the viability ([1]; at 1.25 µM, OCI-P5x cells, without rucaparib) was 85.4% (active), the viability ([1]; at 5 µM, OCI-C5x cells, with rucaparib 10 µM, 100% = cells with rucaparib alone) was 66.1% (active) and the viability ([1]; at 5 µM, OCI-C5x cells, without rucaparib) was 89.5% (active). For the same compound, the viability ([1]; at 5 µM, OCI-P5x cells, with rucaparib 20 µM, 100% = cells with rucaparib alone) was 49.8% (active), the viability ([1]; at 5 µM, OCI-P5x cells, without rucaparib) was 78.7% (active) and the inhibition ([2]; at 0.5 µM, stronger effect = higher value) was -9.52% (inactive). It also gave an inhibition ([2]; measured here: combination with BGB IC20, at 0.005 µM) of -35.2%, an inhibition ([2]; measured here: combination with BGB IC40, at 0.005 µM) of -73.8% and an inhibition ([2]; measured here: combination with BGB IC40, at 0.05 µM) of -46%. For the same compound, the inhibition ([2]; measured here: combination with cisplatin, at 0.5 µM, stronger effect = higher value) was -30%, the inhibition ([2]; measured here: combination with cisplatin, at 5 µM, stronger effect = higher value) was -29.6% and the inhibition ([3]; BGB combo, at 5 µM) was -83.5%. The inhibition ([3]; at 0.5 µM) was -25.6% (inactive), the inhibition ([3]; cisplatin combo, at 5 µM) was -52% and the inhibition ([3]; measured here: with BGB IC20 combination, at 0.5 µM) was -33.3%. For the same compound, the inhibition ([3]; measured here: with cisplatin IC20 combination, at 0.5 µM) was -8.96%, the inhibition ([3]; single agent, at 5 µM) was -28.3% and the inhibition ([4]; BGB IC20 combo, at 0.005 µM) was -21.3%. The inhibition ([4]; BGB IC40 combo, at 0.005 µM) was -19.1%, the inhibition ([4]; BGB IC40 combo, at 0.05 µM) was -12.3% and the inhibition ([4]; at 0.5 µM) was -40.4% (inactive). For the same compound, the inhibition ([4]; cisplatin combo, at 0.05 µM) was -18%, the inhibition ([4]; cisplatin combo, at 0.5 µM) was -48.2% and the inhibition ([4]; cisplatin combo, at 5 µM) was -17.2%. The inhibition ([4]; measured here: 5 uM single agent, at 5 µM) was -2.07%, the inhibition ([5]; at 0.5 µM) was -12.3% (inactive) and the inhibition ([5]; measured here: with BGB IC20, at 0.5 µM) was 1.92%. The inhibition ([5]; measured here: with BGB IC20, at 5 µM) was -7.86%, the inhibition ([5]; measured here: with cisplatin IC20, at 0.5 µM) was -21.1% and the inhibition ([5]; measured here: with cisplatin IC20, at 5 µM) was -6.63%. For the same compound, the inhibition ([5]; single agent, at 5 µM) was 12.4%, the inhibition ([6]; at 0.5 µM) was -3.85% (inactive) and the inhibition ([6]; measured here: BGB combination, at 0.5 µM) was 6.02%. It also gave an inhibition ([6]; measured here: BGB combination, at 5 µM) of 9.28%, an inhibition ([6]; measured here: cisplatin combination, at 0.5 µM) of -13% and an inhibition ([6]; measured here: cisplatin combination, at 5 µM) of 5.38%. The inhibition ([7]; at 0.5 µM) was -28.7% (inactive), the inhibition ([7]; cisplatin combination, at 0.5 µM) was -22.9% and the inhibition ([7]; cisplatin combination, at 5 µM) was -216%. For the same compound, the inhibition ([7]; measured here: BGB IC40 combination 0.05 uM, at 0.05 µM) was -22.7%, the inhibition ([7]; single agent, at 5 µM) was -20.5% and the inhibition ([8]; at 0.5 µM) was -29.6% (inactive). For the same compound, the inhibition ([8]; cisplatin combo, at 5 µM) was -34.8%, the inhibition ([8]; measured here: BGB IC40 combination, at 0.05 µM) was -8.83% and the inhibition ([8]; measured here: combination with cisplatin, at 0.5 µM) was -51.5%. The inhibition ([8]; single agent, at 5 µM) was 0.048%.
